# According to PubChem BioAssay (NCATS):
# Calls of active or inactive are those of the source. Where a call stands in place of a potency, no number is given. Calls follow the shape of the dose curve; as a rule, active = well fitted curve in the direction sought with a large enough effect; inconclusive = small, poorly fitted or top-dose-only effect, or another doubt; inactive = no such curve, though single readings can be large or run the other way.
# Experiments:
# [1] = target: T1, Hexokinase-4 (Homo sapiens) + Glucokinase regulatory protein (Homo sapiens) (UniProt P35557+Q14397); test: qHTS assay for inhibitors of recombinant human GCK-GKRP interaction: Diaphorase-coupled assay (AID 743205)
# T1 sequence (P35557 whole entry, looked up): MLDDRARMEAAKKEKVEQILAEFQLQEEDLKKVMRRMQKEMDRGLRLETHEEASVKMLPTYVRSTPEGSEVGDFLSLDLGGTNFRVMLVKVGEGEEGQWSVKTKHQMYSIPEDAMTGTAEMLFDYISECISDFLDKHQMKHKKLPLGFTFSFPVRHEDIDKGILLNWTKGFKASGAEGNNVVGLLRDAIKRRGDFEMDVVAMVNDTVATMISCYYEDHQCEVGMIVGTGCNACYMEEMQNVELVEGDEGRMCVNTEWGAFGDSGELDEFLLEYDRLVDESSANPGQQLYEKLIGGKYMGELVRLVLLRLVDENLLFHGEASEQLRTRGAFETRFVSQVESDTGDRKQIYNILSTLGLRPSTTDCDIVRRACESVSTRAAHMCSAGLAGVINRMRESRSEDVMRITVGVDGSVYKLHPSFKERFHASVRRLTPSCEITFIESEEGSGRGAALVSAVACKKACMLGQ
# T1 sequence (Q14397 whole entry, looked up): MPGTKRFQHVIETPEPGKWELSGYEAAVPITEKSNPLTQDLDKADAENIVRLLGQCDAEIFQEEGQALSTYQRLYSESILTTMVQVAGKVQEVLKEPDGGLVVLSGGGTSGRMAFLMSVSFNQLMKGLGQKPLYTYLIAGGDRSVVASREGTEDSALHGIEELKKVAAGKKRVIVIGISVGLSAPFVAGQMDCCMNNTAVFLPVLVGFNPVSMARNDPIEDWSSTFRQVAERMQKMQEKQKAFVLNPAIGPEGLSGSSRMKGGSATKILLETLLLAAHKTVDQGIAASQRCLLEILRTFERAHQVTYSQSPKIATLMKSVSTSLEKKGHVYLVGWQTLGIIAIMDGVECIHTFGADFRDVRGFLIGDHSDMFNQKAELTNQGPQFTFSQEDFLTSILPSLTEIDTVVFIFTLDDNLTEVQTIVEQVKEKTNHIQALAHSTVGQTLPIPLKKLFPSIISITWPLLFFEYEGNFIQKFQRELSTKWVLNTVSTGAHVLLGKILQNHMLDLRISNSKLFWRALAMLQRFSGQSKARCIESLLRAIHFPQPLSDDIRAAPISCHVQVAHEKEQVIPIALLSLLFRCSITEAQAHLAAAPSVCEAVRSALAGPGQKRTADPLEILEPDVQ
# How it was run: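 Inhibitors of the GCK–GKRP complex relieve GKRP suppression of GCK, detected through a G6PDH–diaphorase cascade reducing resazurin. Human GST-GCK and FLAG-GKRP are used at 10 nM with 5 mM glucose and 0.4 mM ATP.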
# [2] = target: T1, Hexokinase-4 (Homo sapiens) + Glucokinase regulatory protein (Homo sapiens); test: qHTS assay for inhibitors of recombinant human GCK-GKRP interaction: ADP-Glo assay (AID 743206)
# How it was run: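 GST-GCK and FLAG-GKRP (15 nM each in the dispensed mix, with 2 uM S6P) react with 0.4 mM ATP and 5 mM glucose (final) in Hepes pH 7.6 for 60 min at room temperature. ADP is measured by ADP-Glo luminescence.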
# [3] = target: T1, Hexokinase-4 (Homo sapiens) + Glucokinase regulatory protein (Homo sapiens); test: qHTS assay for inhibitors of recombinant human GCK-GKRP interaction: HTRF assay (AID 743207)
# How it was run: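 Steps: dispense GCK–GKRP complex (5 nM each, GST- and FLAG-tagged) with 2 uM S6P; pin in compounds; add XL665/Eu-cryptate-labelled antibodies; incubate 60 min at room temperature; read time-resolved FRET at 665 and 615 nm.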
SMILES,Potency [1],Potency [2],Potency [3]
CCC1(O)CC2CN(CCc3c([nH]c4ccccc34)[C@@](C(=O)OC)(c3cc4c(cc3OC)N(C=O)C3[C@]45CCN4CC=C[C@@](CC)([C@@H](OC(C)=O)[C@]3(O)C(=O)OC)[C@H]45)C2)C1 (stereo not given in full),inactive,inactive,inactive
C=CC1(C)CC(=O)C2(O)C(C)(O1)C(OC(C)=O)C(O)C1C(C)(C)CCC(O)C12C (stereo not given),inactive,inactive,inactive
C=C1C[C@@]23CC[C@H]4[C@@](C)(CCC[C@@]4(C)C(=O)OC4OC(CO)C(O)C(O)C4O)[C@@H]2CC[C@]1(OC1OC(CO)C(O)C(O)C1OC1OC(CO)C(O)C(O)C1O)C3 (stereo not given in full),inactive,inactive,
Cn1c(=O)c2c(nc(/C=C/c3cccc(Cl)c3)n2C)n(C)c1=O,inactive,inactive,inactive
COc1cc(CC(=O)O)ccc1O,inactive,inactive,inactive
NC(=O)CNCCC(c1ccccc1)c1ccccc1,inactive,inactive,inactive
NOCC(=O)O,inactive,inactive,inactive
C#CC(N)CCC(=O)O (stereo not given),inactive,inactive,inactive
CSc1nc(N)c2ncn([C@@H]3O[C@H](COP(=O)(O)OP(=O)(O)O)C(O)[C@H]3O)c2n1 (stereo not given in full),inactive,inactive,
CC(=O)SC1CC2=CC(=O)CC[C@]2(C)C2CC[C@@]3(C)C(CC[C@@]34CCC(=O)O4)C12 (stereo not given in full),inactive,inactive,inactive
S=C(S)N1CCCC1,inactive,inactive,
O=S(=O)(c1cccc2c(Cl)cccc12)N1CCCNCC1,inactive,inactive,inactive
O=c1[nH]c(=O)c2nc3ccccc3nc2[nH]1,inactive,inactive,
